Activity calls are given as the source filed them. Unless noted, the rule behind the calls is not given here.
Key:
[1] = test system: Wnt5a (protein binding on small-molecule microarray); assay: small molecules binding Wnt5a protein – biophysical, small-molecule microarray, 635/667 nm fluorescence, primary screen (AID 1142); details: 635 nm fluorescence, higher = more signal;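 note: fluorescence read at 667 nm with signal to noise per printed feature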
[2] = ATP-based viability of Huh7 replicon cells – cell-based, CellTiter-Glo luminescence, basal, 48 h, cytotoxicity control for HCV replication inhibitor project, primary screen (AID 1143); details: higher = more signal, called active from +8 up or from −8 down;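 note: Huh7 hepatoma cells carrying a hepatitis C replication reporter with no stimulus; test concentration not given here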
[3] = Pseudomonas biofilm growth suppression – PAO1 strain, BacTiter-Glo luminescence, LB-PBS, primary screen (AID 1144); details: P. aeruginosa PAO1 biofilm, 12 h, higher = more signal
[4] = basal CRE-LacZ reporter activity in PC12 – cell-based, unstimulated, primary screen (AID 1145); details: no forskolin, luminescence, 4.5 h, higher = more signal, called active from +8 up or from −8 down
[5] = forskolin-driven CRE-LacZ activity in PC12 – cell-based, CRE-LacZ reporter, forskolin-stimulated, primary screen (AID 1146); details: luminescence, 4.5 h, higher = more signal, called active from +8 up or from −8 down;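 note: PC12 cells with 6xCRE LacZ reporter stimulated by forskolin 10 µM; beta-galactosidase reporter signal reflecting CREB driven transcription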
[6] = target: Streptavidin (Streptomyces avidinii) (UniProt P22629); assay: compounds binding control protein streptavidin – biophysical, small-molecule microarray, 635/667 nm fluorescence, artefact control for SMM compound annotation, primary screen (AID 1147); details: higher = more signal;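 note: signal reflects streptavidin binding to arrayed compounds as a control protein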
[7] = probe aInhba binding on compound microarray – biochemical, small-molecule microarray, 635/667 nm fluorescence, primary screen (AID 1148); details: higher = more signal;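 note: score merges 667nm spot fluorescence with signal-to-noise for antibody binding to printed compounds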
[8] = target: Torsin-1A (Homo sapiens) (UniProt O14656); assay: TOR1A wild-type binding on microarray – cell lysate, small-molecule microarray, lysate, 635/667 nm, primary screen (AID 1149); details: COS7 hTOR1A-WT lysate, 635 nm fluorescence, higher = more signal
[9] = target: Torsin-1A (Homo sapiens) (UniProt O14656); assay: torsin A mutant lysate binding on microarrays – cell lysate, small-molecule microarray, COS7 lysate, 635/667 nm fluorescence, primary screen (AID 1150); details: COS7 hTOR1A mutant lysate, 635 nm fluorescence, higher = more signal;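 note: score pools 667 nm emission and signal to noise measuring lysate protein binding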
[10] = test system: Sonic hedgehog protein (Shh); assay: Sonic hedgehog microarray binding compounds – biochemical, small-molecule microarray, 635/667 nm fluorescence, primary screen (AID 1151); details: 635 nm fluorescence, higher = more signal;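 note: Shh protein binding to compounds spotted on small-molecule microarray slides; score combines spot fluorescence intensity with signal-to-noise across triplicate slides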
[11] = optical density shifts of acrAB sulA E. coli – strain DRC41, OD650, 48 h, E. coli filamentation inducer project, primary screen (AID 1152); details: higher = more signal, called active from +8 up or from −8 down;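 note: E. coli MC1000 strain DRC41 lacking acrAB efflux pump and sulA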
[12] = probe aLefty1 binding on compound microarray – biochemical, small-molecule microarray, 635/667 nm fluorescence, primary screen (AID 1153); details: higher = more signal;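 note: score merges spot fluorescence with signal-to-noise ratio from the scanned slide images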
[13] = plasmodial surface anion channel blockers, osmotic lysis – cell-based, P. falciparum Indochina, OD700, 1 h, primary screen (AID 1154); details: P. falciparum Indochina infected RBC osmotic lysis, higher = more signal, called active from +8 up or from −8 down
[14] = plasmodial surface anion channel blockers, osmotic lysis – cell-based, P. falciparum Indochina, OD700, 2 h, primary screen (AID 1155);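 note: lysis reports solute entry through the parasite surface anion channel PSAC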; details: P. falciparum Indochina infected erythrocytes, higher = more signal, called active from +8 up or from −8 down
[15] = changes in parasitized red cell lysis, either direction – P. falciparum Indochina, OD700, 3 h, PSAC antagonist project, primary screen (AID 1156); details: P. falciparum-infected erythrocytes, osmotic lysis, higher = more signal, called active from +8 up or from −8 down
[16] = plasmodial surface anion channel blockers, osmotic lysis – cell-based, P. falciparum Indochina, OD700, 18 h, primary screen (AID 1157); details: P. falciparum Indochina infected erythrocytes, osmotic lysis OD700, 18 h; higher = more signal, called active from +8 up or from −8 down
[17] = S6 kinase pathway phospho-S6 level changes – cell-based, A549, cytoblot, luminescence, serum-stimulated, primary screen (AID 1158); details: 5 h, higher = more signal;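 note: serum-stimulated A549 lung adenocarcinoma cells; signal is phosphorylated S6 detected by cytoblot immunostaining with HRP secondary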
[18] = target: NADPH oxidase 2 (Homo sapiens) (UniProt P04839); assay: compounds shifting NOX2 Amplex Red fluorescence – cell-based, HEK293-NOX2, PMA-stimulated, NOX inhibitor project, primary screen (AID 1159); details: 45 min, higher = more signal, called active from +8 up or from −8 down; note: test concentration not given here
[19] = target: NADPH oxidase 4 (Homo sapiens) (UniProt Q9NPH5); assay: compounds shifting NOX4 Amplex Red fluorescence – cell-based, HEK293-NOX4, tetracycline-induced, NOX inhibitor project, primary screen (AID 1160); details: HEK293-NOX4, Amplex Red H2O2 fluorescence, 45 min; higher = more signal, called active from +8 up or from −8 down
[20] = target: NADPH oxidase 5 (Homo sapiens) (UniProt Q96PH1); assay: compounds shifting NOX5 Amplex Red fluorescence – cell-based, HEK293-NOX5, NOX inhibitor project, primary screen (AID 1161); details: HEK293-NOX5, ionomycin, 45 min, higher = more signal
NADPH oxidase 5 (Homo sapiens), sequence (Q96PH1 whole entry, looked up): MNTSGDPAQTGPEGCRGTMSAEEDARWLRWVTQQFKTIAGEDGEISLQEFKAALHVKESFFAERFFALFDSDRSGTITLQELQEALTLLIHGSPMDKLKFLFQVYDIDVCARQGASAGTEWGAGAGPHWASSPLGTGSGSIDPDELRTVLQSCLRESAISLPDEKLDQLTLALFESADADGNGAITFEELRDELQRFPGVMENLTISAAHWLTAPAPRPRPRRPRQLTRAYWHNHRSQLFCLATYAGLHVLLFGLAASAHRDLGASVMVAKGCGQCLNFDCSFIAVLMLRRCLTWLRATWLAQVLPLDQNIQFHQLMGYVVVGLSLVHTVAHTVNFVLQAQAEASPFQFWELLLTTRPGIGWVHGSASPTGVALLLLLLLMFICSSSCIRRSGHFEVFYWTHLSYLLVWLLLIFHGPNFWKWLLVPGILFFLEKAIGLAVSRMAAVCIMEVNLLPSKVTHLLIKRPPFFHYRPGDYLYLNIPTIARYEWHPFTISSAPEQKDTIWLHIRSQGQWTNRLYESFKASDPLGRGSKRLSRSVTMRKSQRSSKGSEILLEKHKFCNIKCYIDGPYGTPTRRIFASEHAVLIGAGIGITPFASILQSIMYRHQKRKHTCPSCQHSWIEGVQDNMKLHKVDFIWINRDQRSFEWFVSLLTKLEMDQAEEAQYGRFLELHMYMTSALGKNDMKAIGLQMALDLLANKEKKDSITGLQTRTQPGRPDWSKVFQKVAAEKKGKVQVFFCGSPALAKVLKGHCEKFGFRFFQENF

NADPH oxidase 2 (Homo sapiens), sequence (P04839 whole entry, looked up): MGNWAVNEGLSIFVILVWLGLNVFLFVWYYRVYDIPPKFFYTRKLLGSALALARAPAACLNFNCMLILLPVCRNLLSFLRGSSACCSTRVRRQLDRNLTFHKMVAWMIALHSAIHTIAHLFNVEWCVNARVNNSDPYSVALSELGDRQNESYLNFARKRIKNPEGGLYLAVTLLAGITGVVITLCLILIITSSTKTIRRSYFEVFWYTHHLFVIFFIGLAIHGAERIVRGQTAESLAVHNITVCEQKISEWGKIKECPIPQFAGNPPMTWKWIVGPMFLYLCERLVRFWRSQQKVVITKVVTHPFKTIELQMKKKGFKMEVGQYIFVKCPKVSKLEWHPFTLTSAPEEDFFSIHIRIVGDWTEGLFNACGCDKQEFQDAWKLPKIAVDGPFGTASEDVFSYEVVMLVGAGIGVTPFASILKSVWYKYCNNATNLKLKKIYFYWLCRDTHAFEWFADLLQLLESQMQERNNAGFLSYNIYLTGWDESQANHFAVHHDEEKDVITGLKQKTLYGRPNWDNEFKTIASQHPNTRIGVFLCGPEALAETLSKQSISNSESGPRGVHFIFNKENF
Torsin-1A (Homo sapiens), sequence (O14656 whole entry, looked up): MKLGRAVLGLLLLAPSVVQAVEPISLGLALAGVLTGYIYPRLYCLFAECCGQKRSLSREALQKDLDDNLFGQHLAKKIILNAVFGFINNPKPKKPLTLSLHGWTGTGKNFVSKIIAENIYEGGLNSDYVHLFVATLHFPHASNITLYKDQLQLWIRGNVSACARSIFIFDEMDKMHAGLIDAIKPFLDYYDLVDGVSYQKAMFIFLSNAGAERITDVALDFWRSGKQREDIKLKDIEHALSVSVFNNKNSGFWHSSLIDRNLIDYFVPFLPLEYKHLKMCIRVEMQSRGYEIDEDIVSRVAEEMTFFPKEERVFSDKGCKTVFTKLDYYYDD
Streptavidin (Streptomyces avidinii), sequence (P22629 whole entry, looked up): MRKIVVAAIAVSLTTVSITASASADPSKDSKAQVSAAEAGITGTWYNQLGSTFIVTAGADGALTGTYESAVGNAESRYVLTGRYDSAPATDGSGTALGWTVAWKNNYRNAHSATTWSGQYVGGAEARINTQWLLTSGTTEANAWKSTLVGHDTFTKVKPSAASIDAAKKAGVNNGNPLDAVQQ
NADPH oxidase 4 (Homo sapiens), sequence (Q9NPH5 whole entry, looked up): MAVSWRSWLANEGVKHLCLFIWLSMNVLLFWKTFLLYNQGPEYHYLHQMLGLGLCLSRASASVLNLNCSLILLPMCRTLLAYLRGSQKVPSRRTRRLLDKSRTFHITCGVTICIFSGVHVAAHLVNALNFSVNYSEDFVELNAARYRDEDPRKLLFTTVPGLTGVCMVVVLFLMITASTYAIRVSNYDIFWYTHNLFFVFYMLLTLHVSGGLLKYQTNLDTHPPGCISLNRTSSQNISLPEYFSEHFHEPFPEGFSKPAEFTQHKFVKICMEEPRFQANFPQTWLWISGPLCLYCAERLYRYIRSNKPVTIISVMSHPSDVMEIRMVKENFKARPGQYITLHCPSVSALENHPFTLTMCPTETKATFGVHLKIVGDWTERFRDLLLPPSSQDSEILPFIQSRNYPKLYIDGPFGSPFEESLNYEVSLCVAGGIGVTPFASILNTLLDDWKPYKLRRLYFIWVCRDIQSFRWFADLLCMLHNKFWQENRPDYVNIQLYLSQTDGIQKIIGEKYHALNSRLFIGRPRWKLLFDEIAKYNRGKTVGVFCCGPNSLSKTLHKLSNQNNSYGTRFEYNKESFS

| Compound | composite z-score [1] | z-score [2] | z-score [3] | z-score [4] | z-score [5] | composite z-score [6] | composite z-score [7] | composite z-score [8] | composite z-score [9] | composite z-score [10] | z-score [11] | composite z-score [12] | z-score [13] | z-score [14] | z-score [15] | z-score [16] | z-score [17] | z-score [18] | z-score [19] | z-score [20] |
| --- | --- | --- | --- | --- | --- | --- | --- | --- | --- | --- | --- | --- | --- | --- | --- | --- | --- | --- | --- | --- |
| CCOc1cc(C(O)C2C=CC3C(=O)N(C)C(=O)C3N2N2CCCCC2)ccc1O (stereo not given) | 0.194 | 0.862 (inactive) | -0.401 (inactive) | 0.433 (inactive) | -0.499 (inactive) | 0.3 | -0.137 | 0.28 | 0.221 | 0.0937 | -0.794 (inactive) | 0.267 | 1.5 (inactive) | 1.66 (inactive) | 0.0675 (inactive) | 1.12 (inactive) | -0.599 | -1.96 (inactive) | -3.83 (inactive) | -3.11 |
| O=C(CCCCCCC(=O)Nc1ccccc1)N/N=C/c1ccccc1 | -0.343 | 0.0796 (inactive) | 0.99 (inactive) | 5.11 (inactive) | 0.0631 (inactive) | -0.184 | 0.0074 | 0.577 | 0.146 | 0.0351 | -0.362 (inactive) | -0.24 | 24 (active) | 10.9 (active) | 0.0998 (inactive) | 0.992 (inactive) | -0.0886 | -0.3 (inactive) | -0.0411 (inactive) | -0.185 |
| CN(C)C(=O)[C@@]1(Cc2ccccc2N=[N+]=[N-])COC(c2ccc(OCCCO)cc2)=N1 | 0.932 | -2.68 (inactive) | 0.618 (inactive) | 0.942 (inactive) | 0.646 (inactive) | 0.726 | -0.0171 | 0.425 | 0.837 | -0.215 | 1.92 (inactive) | -0.781 | 26.3 (active) | 6.99 (inactive) | 3.43 (inactive) | 1.23 (inactive) | 0.685 | -1.99 (inactive) | -0.103 (inactive) | -1.82 |
| CC(CO)N1C(=O)[C@@H]2C3C(=O)OCCC/C=C\[C@H]3OC23C=CCN(Cn2nnc4ccccc42)C(=O)[C@@H]13 (stereo not given in full) | -0.275 | 0.39 (inactive) | -1.36 (inactive) | -0.358 (inactive) | -0.691 (inactive) | -0.521 | -0.024 | -1.02 | -0.296 | 0.276 | 0.822 (inactive) | -0.0035 | 1.03 (inactive) | 0.132 (inactive) | 2.14 (inactive) | 0.502 (inactive) | 0.282 | 1.32 (inactive) | 0.193 (inactive) | 2.03 |
| C=CC[C@@]1(C(=O)N2CCCCC2)N=C(c2ccc(OCCCO)cc2)O[C@@H]1c1ccccc1 | 0.18 | -3.63 (inactive) | 0.222 (inactive) | 1.5 (inactive) | -0.134 (inactive) | 0.0319 | 0.411 | 0.521 | 1.22 | -0.229 | 0.659 (inactive) | 0.683 | 26.1 (active) | 11.4 (active) | 2.02 (inactive) | 1.97 (inactive) | -0.499 | -0.432 (inactive) | 0.174 (inactive) | -1.66 |
| C=CC[C@@H](OC(=O)Nc1ccc(OC)cc1)c1ccc(OCCO)cc1 | -1.2 | -2.05 (inactive) | -0.542 (inactive) | 1.29 (inactive) | 0.0646 (inactive) | -1.21 | -0.237 | -3.71 | -3 | -0.49 | -0.14 (inactive) | -0.0638 | 19.5 (active) | 3.12 (inactive) | -0.149 (inactive) | 0.894 (inactive) | 0.0966 | -4.11 (inactive) | -1.4 (inactive) | -2.78 |
| CN(C)CCCNC(=O)[C@@H]1c2ccccc2C(=O)N(Cc2ccc(OC(F)(F)F)cc2)[C@H]1c1ccc(CO)cc1 | 0.0246 | -1.35 (inactive) | -1.42 (inactive) | -0.114 (inactive) | 0.77 (inactive) | 0.121 | -0.128 | -0.116 | 0.151 | 2.18 | 0.532 (inactive) | 0.197 | 2.04 (inactive) | 0.81 (inactive) | 3 (inactive) | 0.891 (inactive) | 0.0342 | 0.799 (inactive) | 0.237 (inactive) | 1.44 |
| CCCCN1CC=CC23O[C@@H]4C=CCOC(=O)[C@@H]4[C@H]2C(=O)N(C(C)CO)[C@@H]3C1=O (stereo not given in full) | -0.166 | -0.251 (inactive) | 1.27 (inactive) | -0.488 (inactive) | 0.401 (inactive) | -0.78 | -0.128 | 0.0171 | -0.241 | -0.213 | -0.65 (inactive) | -0.045 | 0.596 (inactive) | -0.404 (inactive) | 0.436 (inactive) | 0.111 (inactive) | -0.163 | 0.953 (inactive) | 0.56 (inactive) | 1.51 |

— PubChem BioAssay
